Test results published in PubChem BioAssay (NCATS).
Records with an inconclusive call do not appear. Calls of active or inactive are those of the source. Calls follow the shape of the dose curve; as a rule, active = well fitted cell-killing curve with a large enough effect; inconclusive = small, poorly fitted or top-dose-only effect, or effect the other way; inactive = no such curve, though single readings can be large or run the other way.

Key:
[1] = Viability qHTS for spleen associated tyrosine kinase inhibitor (SYKi) naive MV4-11 cells (AID 1963823); settings: MV4-11 AML viability, CellTiter-Glo luminescence, 72 h; series mostly up to 45 µM; also: nearly all actives have a fitted effect of over 40% in size
In short: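 SYKi-naive MV4-11 AML cells, 500 per well, were exposed to library compounds for 72 hr at 37 C, 5% CO2. Viability was then read by CellTiter-Glo luminescence after 10 min at room temperature.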

[2] = Viability qHTS for spleen associated tyrosine kinase inhibitor (SYKi) drug resistant MV4-11 cells (AID 1963824); settings: SYKi-resistant MV4-11 viability, CellTiter-Glo, 72 h; series mostly up to 45 µM; also: nearly all actives have a fitted effect of over 35% in size
In short: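 SYK inhibitor-resistant MV4-11 AML cells, 500 per well, added to predispensed compounds and incubated 72 hr at 37 C, 5% CO2. Viability measured by CellTiter-Glo luminescence after 10 min at room temperature.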
Potency is read from the fitted curve at half-maximal effect.

Row | Structure (SMILES) | Potency [1] | Potency [2] | viability (% of control) [1] | viability, % of control [2]
1 | COc1ccc(OC2OC(CO[C@@H]3O[C@@H](C)[C@H](O)[C@@H](O)[C@H]3O)C(O)C(O)C2O)cc1OC (stereo not given in full) | inactive | inactive | – | –
2 | O=C(O)Cc1cn(C2OCC(O)C(O)C2O[C@@H]2O[C@H](CO)[C@@H](O)[C@H](O)[C@H]2O)c2ccccc12 (stereo not given in full) | inactive | inactive | – | –
3 | CNc1nc(NCc2ccc(NS(C)(=O)=O)cc2Cl)cc(-c2ccccn2)n1 | 20.6 µM (active) | 23.1 µM (active) | – | –
4 | O=C(NN1CCCCC1)c1nn(-c2ccc(Cl)cc2Cl)c(-c2ccc(C#Cc3ccc(C(F)(F)F)cc3)s2)c1CNS(=O)(=O)N1CCCC1 | inactive | inactive | – | –
5 | CC1(C)CC[C@]2(C(=O)O[C@@H]3O[C@H](CO)[C@@H](O)[C@H](O)[C@H]3O)CC[C@]3(C)C(=CCC4[C@@]5(C)C[C@H](O)[C@H](O[C@@H]6O[C@H](C(=O)O)[C@@H](O)[C@H](O)[C@H]6O)[C@@](C)(CO)C5CC[C@]43C)C2C1 (stereo not given in full) | – | – | 24.2% [at 9.25 µM] (inactive) | 20.7% [at 9.25 µM] (inactive)
6 | Oc1cc(CNC(=S)/C=C/c2cc(O)c(O)c(Br)c2)cc(O)c1O | 1.84 µM (active) | 1.84 µM (active) | – | –
7 | C=CC(C)(C)O[C@@H]1O[C@H](CO[C@@H]2OC[C@](O)(CO)[C@H]2O)[C@@H](O)[C@H](O)[C@H]1O | inactive | inactive | – | –
8 | CN(c1ccccc1CNc1nc(Nc2ccc3c(c2)CC(=O)N3)ncc1C(F)(F)F)S(C)(=O)=O | 0.291 µM (active) | 0.326 µM (active) | – | –
9 | C=C(C(=O)O)C1CC2=C(C)C(=O)CC2C(C)CC1O (stereo not given) | 4.61 µM (active) | 3.66 µM (active) | – | –
10 | CCC(C)CNCC(=O)N1CCc2sccc2C1COc1cccc(C)c1 (stereo not given) | 9.2 µM (active) | 9.2 µM (active) | – | –
11 | C1CCC[C@H]2CCCN3CC[C@@H](CCCCCC[C@@H]4CCCN5CC[C@@H](CC1)O[C@@H]45)O[C@@H]23 | – | – | 90.7% [at 0.177 µM] (inactive) | 87.9% [at 0.177 µM] (inactive)
12 | C=CC(C)(C)C12Nc3c(ccc4c3OC(C)(C)C=C4)C1(O)CC1C(=O)N3CCCC3C(=O)N12 (stereo not given) | inactive | 4.47 µM (active) | – | –
13 | CC1(C)CC[C@]2(C(=O)O[C@@H]3O[C@H](CO)[C@@H](O)[C@H](O)[C@H]3O)CC[C@]3(C)C(=CCC4[C@@]5(C)CC[C@H](O[C@H]6O[C@H](CO)[C@@H](O)[C@H](O[C@@H]7O[C@H](CO)[C@@H](O)[C@H](O)[C@H]7O)[C@H]6O)C(C)(C)C5CC[C@]43C)[C@@H]2C1 (stereo not given in full) | – | – | 84% [at 9.25 µM] (inactive) | 95.6% [at 9.25 µM] (inactive)
14 | COC(=O)c1ccccc1O[C@@H]1O[C@H](CO)[C@@H](O)[C@H](O)[C@H]1O[C@@H]1O[C@@H](C)[C@H](O)[C@@H](O)[C@H]1O | inactive | inactive | – | –
15 | CC1(C)C2CC(OC3OC(COC4OCC(O)(CO)C4O)C(O)C(O)C3O)C1(C)CC2O (stereo not given) | inactive | inactive | – | –
16 | CC(CCc1ccc(O)cc1)O[C@@H]1O[C@H](CO[C@@H]2OC(CO)[C@H](O)[C@H]2O)[C@@H](O)[C@H](O)[C@H]1O (stereo not given in full) | inactive | inactive | – | –
17 | C=CCc1ccc(O[C@@H]2O[C@H](CO[C@@H]3O[C@@H](C)[C@H](O)[C@@H](O)[C@H]3O)[C@@H](O)[C@H](O)[C@H]2O)cc1 | inactive | inactive | – | –
18 | CN(C)CCCCCCNC(=O)c1cccc(-c2cc(O)c3ncccc3c2)c1 | 2.59 µM (active) | 3.26 µM (active) | – | –
19 | CC(=O)N1CCc2ccc(O)c(OC3OC(COC4OCC(O)(CO)C4O)C(O)C(O)C3O)c2C1Cc1ccc(O)cc1 (stereo not given) | inactive | inactive | – | –
20 | CC(NC(=O)CC(=O)O)C(=O)Nc1ccccc1C(N)=O (stereo not given) | inactive | inactive | – | –
21 | C=C1C(=O)OC[C@H]2C(C(=O)O)=CC3CC(C)(C)C[C@@]132 (stereo not given in full) | inactive | 14.6 µM (active) | – | –
22 | Cc1cc(-c2nncc3c(C(C)(C)C)c(OCc4ncnn4C)nn23)no1 | inactive | inactive | – | –
23 | C=C1C(=O)OC2CC(C)C(CCC(C)=O)=CCC12 (stereo not given) | 8.2 µM (active) | 5.17 µM (active) | – | –
24 | CC1(C)CCC2(CC1)N[C@@H](C(=O)N[C@@H]1CC[C@@H](C(N)=O)OC1)[C@H](c1ccnc(Cl)c1F)[C@]21C(=O)Nc2cc(Cl)ccc21 | 16 µM (active) | 5.68 µM (active) | – | –
25 | CC(CCC1(O)OC2CC3C4CC=C5CC(O[C@@H]6O[C@H](CO)[C@@H](O[C@@H]7O[C@@H](C)[C@H](O)[C@@H](O)[C@H]7O)[C@H](O)[C@H]6O[C@@H]6O[C@@H](C)[C@H](O)[C@@H](O)[C@H]6O)CCC5(C)C4CCC3(C)C2C1C)CO[C@@H]1O[C@H](CO)[C@@H](O)[C@H](O)[C@H]1O (stereo not given in full) | 3.48 µM (active) | 3.48 µM (active) | – | –
